Experimental data from PubChem BioAssay AID1159580 (chemical genetic matrix, 2015).
Several values for one entry are separate records, joined by “and”; a condition that tells them apart may be missing. Equal entries are not always repeated. Out of some 5,500 compounds screened, about 2,000 (36%) were called active. Inconclusive results (about 18%) are left out. This is one part of the list. Values without a mark were called inactive. Rule as the data show it: active = normalized growth mostly below about 0.91 (no sharp cut-off); inconclusive = no clear call, values can overlap the other calls; inactive = mostly above about 0.92.

Experiment: chemical genetic growth profiling, strain panel (AID 1159580);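 also: tested at 20 µM; growth read once vehicle control cultures reached saturation at 30 °C; 1 = growth at the plate median or of vehicle wells; lower values mean less growth of the strain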
Conditions: S. cerevisiae deletion strains, growth OD

For `CNCCC(Oc1ccc(C(F)(F)F)cc1)c1ccccc1` (stereo unspecified), which normalized growth (locus YAL013W, strain DEP1, hits give low values) is on record?
Its normalized growth is 1 and 1.01.

What about the normalized growth (locus YAL021C, strain ccr4, hits give low values) of the same compound?
Its normalized growth is 0.994.

And the normalized growth (locus YAL026C, strain drs2, hits give low values)?
Its normalized growth is 0.991.

And the normalized growth (locus YAL030W, strain snc1, hits give low values)?
The normalized growth was 0.987.

What about the normalized growth (locus YAL040C, strain CLN3, hits give low values) of the same compound?
The normalized growth was 1.01.

And the normalized growth (locus YBL061C, strain skt5, hits give low values)?
Its normalized growth is 0.986.

What about the normalized growth (locus YBR009C, strain hhf1, hits give low values) of the same compound?
The normalized growth was 0.99.

What about the normalized growth (locus YBR021W, strain FUR4, hits give low values) of the same compound?
Its normalized growth is 0.967.

And the normalized growth (locus YBR023C, strain chs3, hits give low values)?
Its normalized growth is 0.986.

What about the normalized growth (locus YBR171W, strain sec66, hits give low values) of the same compound?
Its normalized growth is 0.991.

And the normalized growth (locus YBR229C, strain ROT2, hits give low values)?
Its normalized growth is 1.01.

And the normalized growth (locus YBR231C, strain swc5, hits give low values)?
Its normalized growth is 0.986.

What about the normalized growth (locus YBR279W, strain paf1, hits give low values) of the same compound?
Its normalized growth is 0.985.

What about the normalized growth (locus YCL011C, strain gbp2, hits give low values) of the same compound?
The normalized growth was 0.991.

What about the normalized growth (locus YCL016C, strain dcc1, hits give low values) of the same compound?
The normalized growth was 0.995.

What about the normalized growth (locus YCL029C, strain bik1, hits give low values) of the same compound?
The normalized growth was 0.99.

And the normalized growth (locus YCL061C, strain MRC1 (second series), hits give low values)?
Its normalized growth is 0.983.

What about the normalized growth (locus YCL061C, strain MRC1, hits give low values) of the same compound?
The normalized growth was 0.985.

And the normalized growth (locus YCL069W, strain vba3, hits give low values)?
The normalized growth was 0.998.

What about the normalized growth (locus YCR088W, strain abp1, hits give low values) of the same compound?
The normalized growth was 0.995.

What about the normalized growth (locus YDL005C, strain med2, hits give low values) of the same compound?
The normalized growth was 0.99.

And the normalized growth (locus YDL035C, strain GPR1, hits give low values)?
Its normalized growth is 0.987.

What about the normalized growth (locus YDL040C, strain nat1, hits give low values) of the same compound?
Its normalized growth is 0.985.

And the normalized growth (locus YDL074C, strain BRE1, hits give low values)?
The normalized growth was 0.993.

And the normalized growth (locus YDL101C, strain DUN1, hits give low values)?
The normalized growth was 1.02.

And the normalized growth (locus YDL134C, strain PPH21, hits give low values)?
The normalized growth was 1.01.

And the normalized growth (locus YDL185W, strain tfp1, hits give low values)?
The normalized growth was 1.

What about the normalized growth (locus YDL192W, strain arf1, hits give low values) of the same compound?
Its normalized growth is 1.

What about the normalized growth (locus YDR001C, strain nth1, hits give low values) of the same compound?
Its normalized growth is 0.998.

And the normalized growth (locus YDR069C, strain doa4, hits give low values)?
Its normalized growth is 0.944.

And the normalized growth (locus YDR101C, strain arx1, hits give low values)?
The normalized growth was 0.987.

And the normalized growth (locus YDR137W, strain rgp1, hits give low values)?
Its normalized growth is 1.2 [resistant] (active).

What about the normalized growth (locus YDR150W, strain NUM1, hits give low values) of the same compound?
Its normalized growth is 1.01.

What about the normalized growth (locus YDR159W, strain sac3, hits give low values) of the same compound?
The normalized growth was 1.

What about the normalized growth (locus YDR162C, strain NBP2, hits give low values) of the same compound?
The normalized growth was 0.992.

And the normalized growth (locus YDR195W, strain ref2)?
Its normalized growth is 0.995.

And the normalized growth (locus YDR297W, strain sur2, hits give low values)?
The normalized growth was 0.995.

And the normalized growth (locus YDR318W, strain mcm21, hits give low values)?
The normalized growth was 0.996.

What about the normalized growth (locus YDR334W, strain swr1, hits give low values) of the same compound?
Its normalized growth is 0.987.

And the normalized growth (locus YDR335W, strain msn5, hits give low values)?
The normalized growth was 1.

What about the normalized growth (locus YDR363W, strain ESC2, hits give low values) of the same compound?
Its normalized growth is 1.02.

What about the normalized growth (locus YDR388W, hits give low values) of the same compound?
Its normalized growth is 0.93.

What about the normalized growth (locus YDR392W, strain spt3, hits give low values) of the same compound?
Its normalized growth is 0.996.

What about the normalized growth (locus YDR502C, strain sam2, hits give low values) of the same compound?
Its normalized growth is 0.991.

And the normalized growth (locus YEL003W, strain gim4, hits give low values)?
The normalized growth was 0.999.

And the normalized growth (locus YEL037C, strain rad23, hits give low values)?
The normalized growth was 0.993.

What about the normalized growth (locus YEL061C, strain CIN8 (second series), hits give low values) of the same compound?
The normalized growth was 0.998.

And the normalized growth (locus YEL061C, strain CIN8, hits give low values)?
Its normalized growth is 1.01.

And the normalized growth (locus YER002W, strain NOP16, hits give low values)?
Its normalized growth is 1.

What about the normalized growth (locus YER015W, strain faa2, hits give low values) of the same compound?
The normalized growth was 0.997.

What about the normalized growth (locus YER016W, strain bim1, hits give low values) of the same compound?
The normalized growth was 0.992.

What about the normalized growth (locus YER110C, hits give low values) of the same compound?
Its normalized growth is 0.994.

And the normalized growth (locus YER111C, strain swi4, hits give low values)?
The normalized growth was 0.981.

And the normalized growth (locus YER155C, strain BEM2 (second series), hits give low values)?
Its normalized growth is 1.01.

What about the normalized growth (locus YER155C, strain BEM2, hits give low values) of the same compound?
The normalized growth was 1.01.

What about the normalized growth (locus YER167W, strain BCK2, hits give low values) of the same compound?
Its normalized growth is 1.01.

And the normalized growth (locus YFR010W, strain ubp6, hits give low values)?
Its normalized growth is 0.972.

And the normalized growth (locus YGL078C, strain dbp3, hits give low values)?
The normalized growth was 0.99.

And the normalized growth (locus YGL086W, strain mad1, hits give low values)?
The normalized growth was 1.

What about the normalized growth (locus YGL167C, strain pmr1, hits give low values) of the same compound?
Its normalized growth is 0.987.

What about the normalized growth (locus YGL173C, strain kem1, hits give low values) of the same compound?
The normalized growth was 0.982.

And the normalized growth (locus YGL227W, strain vid30, hits give low values)?
The normalized growth was 0.982.

And the normalized growth (locus YGL240W, strain doc1, hits give low values)?
Its normalized growth is 0.975.

And the normalized growth (locus YGL248W, strain PDE1, hits give low values)?
The normalized growth was 1.02.

What about the normalized growth (locus YGL253W, strain hxk2, hits give low values) of the same compound?
The normalized growth was 0.977.

What about the normalized growth (locus YGR078C, strain PAC10, hits give low values) of the same compound?
The normalized growth was 0.948 and 0.983.

And the normalized growth (locus YGR135W, strain pre9, hits give low values)?
Its normalized growth is 0.986.

What about the normalized growth (locus YGR229C, strain SMI1, hits give low values) of the same compound?
The normalized growth was 0.949.

What about the normalized growth (locus YGR252W, strain gcn5, hits give low values) of the same compound?
The normalized growth was 0.923.

What about the normalized growth (locus YHR013C, strain ard1, hits give low values) of the same compound?
Its normalized growth is 0.922.

And the normalized growth (locus YHR027C, strain rpn1, hits give low values)?
Its normalized growth is 0.991.

What about the normalized growth (locus YHR030C, strain SLT2, hits give low values) of the same compound?
The normalized growth was 1.01 and 1.

What about the normalized growth (locus YHR079C, strain IRE1 (second series), hits give low values) of the same compound?
Its normalized growth is 0.997.

What about the normalized growth (locus YHR079C, strain IRE1, hits give low values) of the same compound?
The normalized growth was 1.03.

What about the normalized growth (locus YHR094C, strain hxt1, hits give low values) of the same compound?
Its normalized growth is 1.

What about the normalized growth (locus YHR129C, strain ARP1, hits give low values) of the same compound?
Its normalized growth is 1.02.

What about the normalized growth (locus YHR142W, strain chs7, hits give low values) of the same compound?
The normalized growth was 0.992.

What about the normalized growth (locus YHR200W, strain rpn10, hits give low values) of the same compound?
Its normalized growth is 0.993.

What about the normalized growth (locus YIL066C, strain RNR3, hits give low values) of the same compound?
Its normalized growth is 1.01.

And the normalized growth (locus YIL073C, strain SPO22, hits give low values)?
The normalized growth was 1.25.

And the normalized growth (locus YIL125W, strain kgd1, hits give low values)?
Its normalized growth is 0.997.

And the normalized growth (locus YIR030C, strain dcg1, hits give low values)?
The normalized growth was 1.

And the normalized growth (locus YJL092W, strain hpr5, hits give low values)?
The normalized growth was 0.986.

And the normalized growth (locus YJL095W, strain BCK1 (second series), hits give low values)?
The normalized growth was 0.992.

And the normalized growth (locus YJL095W, strain BCK1, hits give low values)?
The normalized growth was 0.99 and 0.988.

What about the normalized growth (locus YJL115W, strain asf1, hits give low values) of the same compound?
The normalized growth was 0.993.

What about the normalized growth (locus YJL129C, strain trk1, hits give low values) of the same compound?
Its normalized growth is 1.01.

And the normalized growth (locus YJL134W, strain LCB3, hits give low values)?
Its normalized growth is 1.

What about the normalized growth (locus YJL154C, strain vps35, hits give low values) of the same compound?
Its normalized growth is 1.01.

And the normalized growth (locus YJL164C, strain tpk1, hits give low values)?
Its normalized growth is 0.987.

And the normalized growth (locus YJL166W, strain qcr8, hits give low values)?
The normalized growth was 0.99.

And the normalized growth (locus YJL168C, strain set2, hits give low values)?
Its normalized growth is 0.993.

And the normalized growth (locus YJL187C, strain SWE1 (second series), hits give low values)?
The normalized growth was 1.02.

What about the normalized growth (locus YJL187C, strain SWE1, hits give low values) of the same compound?
The normalized growth was 0.986.

And the normalized growth (locus YJR043C, strain POL32, hits give low values)?
Its normalized growth is 1.

And the normalized growth (locus YJR066W, strain TOR1, hits give low values)?
The normalized growth was 0.988.
